Compound activity as filed in PubChem.
Most compounds without a hit are left out; they make up all but 3.5% or so of the library.
FBW7 activator: FBW7 E3 ligase activators, primary screen, biochemical, AlphaScreen, human. F-box/WD repeat-containing protein 7 (Homo sapiens), Q969H0. AlphaScreen FBW7–phospho-cyclin E peptide binding, activator screen. normalized activity (activation), % at 26.1 µM. 650,000 compounds, 0.13% hits; in the data active = normalized activity above about 1.9%;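 note: purified mutant Fbw7 with reduced substrate affinity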
GPR151 ag: activators of human GPR151, primary screen, cell-based, PathHunter beta-arrestin, luminescence; G-protein coupled receptor 151 (Homo sapiens), Q8TDV0; PathHunter beta-arrestin GPR151 cells; activation, % at 11.2 µM; 650,000 compounds, 1% hits; AID 1508602, 2020; in the data active = activation above about 4.9%;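 note: 0% = median of compound wells and 100% = cells with positive control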
Target sequence (Q8TDV0 whole entry, looked up): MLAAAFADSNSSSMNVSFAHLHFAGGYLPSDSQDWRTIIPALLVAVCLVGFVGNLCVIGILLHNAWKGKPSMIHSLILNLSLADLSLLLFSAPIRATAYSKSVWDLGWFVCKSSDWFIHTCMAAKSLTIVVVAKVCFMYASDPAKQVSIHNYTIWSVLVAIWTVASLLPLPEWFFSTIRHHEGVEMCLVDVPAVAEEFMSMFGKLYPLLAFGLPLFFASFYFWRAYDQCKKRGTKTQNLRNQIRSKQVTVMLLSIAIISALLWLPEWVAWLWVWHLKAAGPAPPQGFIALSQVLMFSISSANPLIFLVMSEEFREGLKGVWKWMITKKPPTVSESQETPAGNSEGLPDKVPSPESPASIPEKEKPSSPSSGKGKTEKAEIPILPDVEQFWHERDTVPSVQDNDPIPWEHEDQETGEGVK
MITF inh: MITF inhibitors, primary screen, biochemical, AlphaScreen, human. 650,000 compounds, 0.91% hits. Microphthalmia-associated transcription factor (Homo sapiens), O75030. AlphaScreen MITF homodimerization, bead proximity signal. inhibition, % at 2.6 µM; in the data active = inhibition above about 50%;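 note: 0% = vehicle wells with protein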
TEAD-YAP block: TEAD-YAP interaction inhibition, primary screen, TEAD-YAP interaction inhibitor project, luminescence, HEK-TIYL cells; TEAD-Gal4/YAP UAS-luciferase luminescence; inhibition, % at 9.12 µM; 640,000 compounds, 1.4% hits; in the data active = inhibition above about 32%;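 note: 0% = median of test compound wells and 100% = reference inhibitor wells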
MITF inh conf: MITF inhibitors, retest of hits, confirmation, biochemical, AlphaScreen, triplicate; AlphaScreen MITF homodimerization, biotin/His-MITF beads; inhibition, % at 2.6 µM; AID 1259372, 2018; shares compounds with MITF inh; 4,700 compounds, 16% hits;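 active = inhibition above a cutoff derived from the DMSO control wells, cut at about 28% in these data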;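 note: 0% = MITF dimer wells with DMSO only; inhibitors lower the bead chemiluminescence by keeping MITF from dimerizing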
AlphaScreen intf2: AlphaScreen optical interference compounds, counter-screen for MITF inhibitor project, biochemical, triplicate; shares compounds with MITF inh; LysRS AlphaScreen counterscreen, signal interference; inhibition, % at 2.6 µM; 4,700 compounds, 7.6% hits;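 active = inhibition above a cutoff derived from the DMSO control wells, cut at about 30% in these data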
An asterisk follows results filed as active; nt = not tested or not shown.

SMILES | FBW7 activator | GPR151 ag | MITF inh | TEAD-YAP block | MITF inh conf | AlphaScreen intf2
CC(=O)N(C1=C(N2CCCCC2)C(=O)c2ccccc2C1=O)c1ccc(F)c(F)c1 | -0.1 | -2.6 | 34.5 | 5.5 | nt | nt
O=C1CCC(N2CCCC2)CCN1Cc1ccccc1Cl (stereo not given) | -0.1 | -0.2 | -0.4 | 0.3 | nt | nt
COC(=O)c1ccc(-c2nc3cc(NC(C)=O)c(N)cc3o2)cc1 | 0.1 | -0.6 | 5.1 | -1.0 | nt | nt
Cc1ccc2nc(CN(C)Cc3nccs3)nc(N)c2c1 | -0.2 | 1.0 | 65.3* | -24.9 | 39.6* | 100.2*
COc1cc(CN2CCN(C(=O)c3ccco3)CC2)cc(OC)c1OC | -0.1 | 0.9 | 33.5 | 9.3 | nt | nt
Clc1cccc(CN2CCN(Cc3cccnc3)CC2)c1 | 0.1 | -0.3 | 84.9* | 6.6 | 8.3 | 16.7
O=[N+]([O-])c1ccccc1S(=O)(=O)N1CCN(Cc2cccnc2)CC1 | -0.4 | -1.0 | 73.9* | -13.2 | 14.7 | 18.6
O=C(c1ccccc1F)N1CCN(C2CCN(Cc3ccccc3)CC2)CC1 | -0.1 | 0.1 | 60.8* | 5.3 | 9.2 | 17.9
CCc1ccc(CN2CCN(C3CCC(C)CC3)CC2)cc1 (stereo not given) | -0.1 | 0.0 | 68.7* | -3.7 | 0.2 | 4.8
NC(=O)CSc1nc2ccccc2n1CC(=O)N1CCOCC1 | 0.0 | 2.3 | 62.1* | -5.8 | 12.5 | 14.3
CCN(CC)Cc1n[nH]c(CN(CC)CC)n1 | 0.0 | 0.7 | 1.2 | 2.7 | nt | nt
COc1ccc(CN2CCN(Cc3ccccc3F)CC2)c(OC)c1 | 0.1 | -0.9 | 81.1* | 5.0 | 1.3 | 11.3
CC(C)(C)CN1CCc2nnc(CNC(=O)c3cccc(F)c3)n2CC1 | -0.2 | 0.8 | 4.5 | 8.8 | nt | nt
COc1cc2c(cc1OC)C(C)N(c1cc(C)nc(C)n1)CC2 (stereo not given) | 0.3 | -0.4 | 6.8 | 1.6 | nt | nt
CC(C)NC(=O)CSc1nnc2c3ccccc3nc(Cc3ccccc3)n12 | 0.0 | -0.7 | -6.0 | -3.6 | nt | nt
CC(C(=O)N1c2ccccc2CC1C)N1CCN(S(=O)(=O)c2ccccc2F)CC1 (stereo not given) | -0.2 | -0.4 | 75.1* | 17.1 | 5.5 | 12.9
CCc1ccc(NC(=O)CSC2=C(C#N)C(c3cccs3)C(C(=O)Nc3ccccc3)=C(C)N2)cc1 (stereo not given) | 0.1 | -0.5 | 57.0* | 11.0 | 3.2 | 1.8
COc1ccc(C2C(C(=O)O)c3ccccc3C(=O)N2C)cc1 (stereo not given) | -0.1 | 0.3 | 2.3 | -4.7 | nt | nt
CN(Cc1ccccc1)c1cc(-c2ccncc2)nc(-c2cccnc2)n1 | -0.1 | 1.3 | 6.0 | -7.4 | nt | nt
Cc1cccc(CNCc2cc(NC(=O)c3ccccn3)cc(C(=O)N(C)C)c2)c1 | 0.1 | 4.0 | 69.0* | 7.9 | -7.4 | -1.3
CCOC(=O)CCCC/C(=N\O)c1[nH]c(=O)[nH]c1C | -1.0 | -0.3 | 98.7* | -6.9 | 97.1* | 64.9*
Cc1cc(C)nc(SCc2nnc(SCC(=O)Nc3nccs3)o2)n1 | -0.4 | -0.1 | 72.4* | 4.2 | 77.0* | 30.8*
CCOc1ccc(CN2CCN(Cc3ccc(OCC)cc3)CC2)cc1 | -0.2 | 0.7 | 50.7* | 9.4 | -1.1 | -3.6
Cc1cc([N+](=O)[O-])ccc1NC(=O)/C(C#N)=C/c1cccc([N+](=O)[O-])c1 | -0.1 | 0.1 | 9.0 | 3.7 | nt | nt
Fc1ccccc1CNC1CCN(Cc2ccccc2)CC1 | 0.2 | -0.5 | 50.8* | -0.2 | -11.8 | -0.4
SMILES | FBW7 activator | GPR151 ag | MITF inh | TEAD-YAP block | MITF inh conf | AlphaScreen intf2
Cc1cccc(NC(=O)CC2Sc3ccc(C(F)(F)F)cc3NC2=O)c1C (stereo not given) | -0.2 | 0.0 | 65.7* | 3.5 | 4.1 | -6.7
Cn1nc(Oc2ccc(-c3ccccc3)cc2)c(=O)n(C)c1=O | 0.0 | -1.1 | 79.7* | -8.8 | 15.7 | 8.7
CN(CCn1ccnc1)c1nc2nonc2nc1NCc1ccccc1 | 0.1 | 2.4 | 5.8 | -0.1 | nt | nt
O=C(NCc1ccco1)c1ccccc1-c1nc(-c2ccc(Cl)cc2)no1 | -0.4 | 0.7 | 2.8 | -2.7 | nt | nt
CCCCOCC(O)Cn1cnc2ccccc21 (stereo not given) | 0.2 | -1.2 | 54.9* | -3.3 | 21.3 | 18.5
COc1cccc(CNCc2ccncc2)c1 | -0.2 | -0.8 | 2.1 | 5.7 | nt | nt
CC(C)(C)c1ccc(C(=O)O/N=C(\N)c2ccncc2)cc1 | 0.6 | 3.9 | 1.1 | -64.4 | nt | nt
S=c1[nH]nc(CN2CCSCC2)n1-c1cccc(Cl)c1 | -0.7 | -0.2 | 62.2* | -6.8 | 17.4 | 15.6
CCOc1ccc(S(=O)(=O)NCc2ccccc2)c2ccccc12 | 0.1 | -1.2 | -3.6 | 5.3 | nt | nt
COCCN(CCOC)C(=O)COC(=O)c1cnc(Cl)c(Cl)c1 | -0.2 | -1.7 | -8.5 | -0.5 | nt | nt
O=C(CCOc1ccccc1)OCC(=O)c1ccc(Br)cc1 | 0.2 | 0.7 | 6.9 | 4.5 | nt | nt
COc1ccc(CN2CCN(Cc3cccnc3)CC2)cc1 | -0.3 | 2.0 | 73.6* | -13.8 | 23.7 | 13.4
Cc1ccc([N+](=O)[O-])c(OCCCN2CCOCC2)c1 | -0.3 | -0.6 | -10.5 | -7.0 | nt | nt
Cc1ccc(OCCCCN2CC(C)OC(C)C2)c([N+](=O)[O-])c1 (stereo not given) | 0.0 | 2.9 | 62.6* | 4.3 | -9.1 | -4.8
CCCS(=O)(=O)N1CCN(C(C)CC)CC1 (stereo not given) | -0.1 | 2.3 | 51.8* | -2.5 | -2.6 | 12.7
CCOc1cc(CN2CCN(Cc3c[nH]c4ccccc34)CC2)ccc1OC | 0.0 | 0.6 | 60.1* | 14.7 | -7.8 | -0.3
O=c1[nH]c(=O)n(CCc2ccc(F)cc2)c(O)c1C=Nc1ccccc1Cl | -0.2 | 0.7 | 2.5 | 5.8 | nt | nt
CCC1Sc2ccccc2N(CC(=O)NCCc2ccc(OC)c(OC)c2)C1=O (stereo not given) | 0.2 | -1.1 | 12.3 | 5.3 | nt | nt
O=C(c1cccnc1)N1CCN(S(=O)(=O)c2ccccc2[N+](=O)[O-])CC1 | -0.2 | -0.3 | -24.4 | -6.7 | nt | nt
COc1cc(OC)c(OC)cc1CN1CCN(CC2CC3C=CC2C3)CC1 (stereo not given) | -0.2 | 0.9 | 56.9* | -4.4 | -6.4 | -8.2
O=C(CN1CCCC1)Nc1c2c(nc3c1CCC3)CCC2 | -0.5 | 0.0 | 75.7* | 0.5 | 2.1 | -5.0
COc1cccc(CN2CCN(S(=O)(=O)c3ccccc3[N+](=O)[O-])CC2)c1OC | -0.4 | 1.1 | 53.4* | -18.3 | 23.4 | 21.2
C/C(N)=C(/C#N)C(=O)COC(=O)CNS(=O)(=O)c1ccc(N(C)C)c([N+](=O)[O-])c1 | 0.0 | 0.3 | 1.2 | 3.7 | nt | nt
O=c1c2ccccc2nc(SCc2cccc(Br)c2)n1Cc1ccc2c(c1)OCO2 | 0.1 | -1.1 | 17.1 | 3.9 | nt | nt
COc1ccccc1NP(=O)(Nc1ccccc1OC)Nc1ccccc1OC | 0.1 | -0.8 | -6.1 | -11.9 | nt | nt
Cc1ccc(/C=C(\C#N)C(=O)Nc2c(Cl)cccc2Cl)o1 | -0.1 | -2.0 | 73.8* | -13.6 | 5.2 | 18.3
